Results from PubChem BioAssay AID1159580 (chemical genetic matrix, 2015).
Out of some 5,500 compounds screened, about 2,000 (36%) were called active. Roughly 18% stayed inconclusive and do not appear here. Cut-off read from the data, not from the text of the source: active = normalized growth mostly below about 0.91 (no sharp cut-off); inconclusive = no clear call, values can overlap the other calls; inactive = mostly above about 0.92. This is one part of the list.

Assay: chemical genetic growth profiling, strain panel (AID 1159580);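 note: tested at 20 µM; growth read once vehicle control cultures reached saturation at 30 °C; 1 = growth at the plate median or of vehicle wells; lower values mean less growth of the strain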
Conditions: S. cerevisiae deletion strains, growth OD

Measured: normalized growth

CN1Cc2c(ccc3c2OCO3)C2C(O)Cc3cc4c(cc3C21)OCO4 (stereo not given)
inactive: locus YAL013W, strain DEP1, stronger effect = lower value 0.992 | locus YBR021W, strain FUR4, stronger effect = lower value 0.939 | locus YBR229C, strain ROT2, stronger effect = lower value 1 | locus YCL029C, strain bik1, stronger effect = lower value 1.03 | locus YDL035C, strain GPR1, stronger effect = lower value 0.985 | locus YDL074C, strain BRE1, stronger effect = lower value 0.982 | locus YDL101C, strain DUN1, stronger effect = lower value 0.996 | locus YDL134C, strain PPH21, stronger effect = lower value 0.977 | locus YDL185W, strain tfp1, stronger effect = lower value 1.02 | locus YDL192W, strain arf1, stronger effect = lower value 0.999 | locus YDR101C, strain arx1, stronger effect = lower value 0.999 | locus YDR162C, strain NBP2, stronger effect = lower value 0.991 | locus YDR318W, strain mcm21, stronger effect = lower value 0.998 | locus YDR388W, stronger effect = lower value 0.987 | locus YDR502C, strain sam2, stronger effect = lower value 0.984 | locus YEL061C, strain CIN8, stronger effect = lower value 0.992 | locus YER110C, stronger effect = lower value 1.01 | locus YER155C, strain BEM2, stronger effect = lower value 0.997 | locus YER167W, strain BCK2, stronger effect = lower value 0.989 | locus YGL078C, strain dbp3, stronger effect = lower value 1.02 | locus YGL086W, strain mad1, stronger effect = lower value 0.989 | locus YGL248W, strain PDE1, stronger effect = lower value 0.995 | locus YGR078C, strain PAC10, stronger effect = lower value 0.998 | locus YGR135W, strain pre9, stronger effect = lower value 0.98 | locus YGR252W, strain gcn5, stronger effect = lower value 0.96 | locus YHR030C, strain SLT2, stronger effect = lower value 0.999 | locus YHR079C, strain IRE1 (second series), stronger effect = lower value 1.01 | locus YHR094C, strain hxt1, stronger effect = lower value 1.01 | locus YHR129C, strain ARP1, stronger effect = lower value 0.994 | locus YHR200W, strain rpn10, stronger effect = lower value 1 | locus YIL066C, strain RNR3, stronger effect = lower value 1 | locus YIL073C, strain SPO22, stronger effect = lower value 1.04 | locus YIL125W, strain kgd1, stronger effect = lower value 1.02 | locus YIR030C, strain dcg1, stronger effect = lower value 1 | locus YJL095W, strain BCK1, stronger effect = lower value 0.985 | locus YJL134W, strain LCB3, stronger effect = lower value 1.01 | locus YJL168C, strain set2, stronger effect = lower value 1 | locus YJL187C, strain SWE1 (second series), stronger effect = lower value 1 | locus YJR043C, strain POL32, stronger effect = lower value 1.01 | locus YJR075W, strain HOC1, stronger effect = lower value 0.983 | locus YKL009W, strain mrt4, stronger effect = lower value 1.01 | locus YKL068W, stronger effect = lower value 1 | locus YKL085W, strain MDH1 (second series), stronger effect = lower value 1.01 | locus YKL085W, strain MDH1, stronger effect = lower value 1.01 | locus YKL190W, strain CNB1, stronger effect = lower value 0.988 | locus YKR001C, strain vps1, stronger effect = lower value 0.997 | locus YLR039C, strain RIC1, stronger effect = lower value 0.977 | locus YLR058C, strain SHM2, stronger effect = lower value 0.992 | locus YLR102C, strain apc9, stronger effect = lower value 1.01 | locus YLR262C, strain YPT6, stronger effect = lower value 0.981 | locus YLR268W, strain sec22, stronger effect = lower value 1 | locus YLR330W, strain CHS5, stronger effect = lower value 1.01 | locus YLR342W, strain FKS1 (second series), stronger effect = lower value 0.982 | locus YLR371W, strain rom2, stronger effect = lower value 1.01 | locus YLR418C, strain cdc73, stronger effect = lower value 0.956 | locus YML016C, strain PPZ1, stronger effect = lower value 1 | locus YML032C, strain rad52, stronger effect = lower value 0.991 | locus YML124C, strain tub3, stronger effect = lower value 1.02 | locus YMR078C, strain ctf18, stronger effect = lower value 1.01 | locus YMR223W, strain ubp8, stronger effect = lower value 0.998 | locus YMR307W, strain GAS1, stronger effect = lower value 0.95 | locus YNL067W, strain RPL9B, stronger effect = lower value 0.994 | locus YNL128W, strain TEP1, stronger effect = lower value 0.996 | locus YNL233W, strain BNI4, stronger effect = lower value 1 | locus YNL250W, strain rad50, stronger effect = lower value 1.02 | locus YNL271C, strain bni1, stronger effect = lower value 1.02 | locus YNL298W, strain CLA4, stronger effect = lower value 1.03 | locus YNL307C, strain MCK1, stronger effect = lower value 1.02 | locus YNL322C, strain KRE1, stronger effect = lower value 0.999 | locus YNR052C, strain pop2, stronger effect = lower value 0.997 | locus YOL006C, strain TOP1, stronger effect = lower value 0.92 | locus YOL012C, strain htz1 1.21 | locus YOL147C, strain pex11, stronger effect = lower value 1 | locus YOR061W, strain CKA2, stronger effect = lower value 1 | locus YOR069W, strain VPS5, stronger effect = lower value 1 | locus YOR136W, strain idh2, stronger effect = lower value 1.04 | locus YOR144C, strain elg1, stronger effect = lower value 1.01 | locus YOR184W, strain ser1, stronger effect = lower value 0.984 | locus YOR316C, strain cot1, stronger effect = lower value 1.01 | locus YPL055C, strain LGE1, stronger effect = lower value 0.978 | locus YPR119W, strain clb2, stronger effect = lower value 1.01 | locus YPR141C, strain kar3, stronger effect = lower value 1.01 | locus YPR163C, strain tif3, stronger effect = lower value 1.04 | locus YPR167C, strain met16, stronger effect = lower value 1.01 | strain wtn01, stronger effect = lower value 1
